Values joined by “and” are separate entries in the source; they are usually repeats but may differ in a detail not shown here. Equal values may be shown once. Records with an inconclusive call do not appear. Where a structure was tested more than once in an assay, its records may differ in their call. Active and inactive are the calls of the source. Unless noted, the call rests on the fitted dose curve; in most records, active means well fitted curve in the direction sought with a large enough effect; inconclusive means small, poorly fitted or top-dose-only effect, or another doubt; inactive means no such curve, though single readings can be large; an effect the other way counts as inactive or inconclusive.
Columns and labels:
[1] = test system: UISO; experiment: qHTS assay to identify novel small-molecules to repurpose for Merkel cell carcinoma treatment (AID 1296009); conditions: MCC and control cell lines, CellTiter-Glo viability, 72 h; series mostly up to 46 µM; further: on the % scale 0 is the no-effect control and ±100 the full control effect; nearly all actives have a fitted effect of over 60% in size
In short: (§1)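 Cells were incubated with compound for 72 hr at 37 degree celsius before CellTiter-Glo addition. Luminescence was normalized with no-cell wells as full cytotoxicity and DMSO as baseline.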

[2] = test system: WaGa; experiment: as above; conditions: MCC and control cell lines, CellTiter-Glo viability, 72 h; series mostly up to 46 µM
In short: as §1

[3] = test system: C33A; experiment: Primary qHTS to identify gynecologic anti-cancer compounds using libraries of approved drugs and bioactive compounds (AID 1345084); conditions: Gynecologic cancer cell panel viability, ATPlite luminescence, 48 h; series mostly up to 57.5 µM; further: on the % scale 0 is the no-effect control and ±100 the full control effect; nearly all actives have a fitted effect of over 55% in size
In short: (§2)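 Luminescence from the ATPlite ATP-monitoring reagent indicates viable cell number; lower signal means cytotoxicity. Cells received compound 16 h after seeding and were exposed for 48 h across five concentrations.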

[4] = test system: CASKI; experiment: as above; conditions: Gynecologic cancer cell panel viability, ATPlite luminescence, 48 h; series mostly up to 57.5 µM
In short: as §2

[5] = test system: Es-2; experiment: as above; conditions: Gynecologic cancer cell panel viability, ATPlite luminescence, 48 h; series mostly up to 57.5 µM
In short: as §2

[6] = test system: HeLa; experiment: as above; conditions: Gynecologic cancer cell panel viability, ATPlite luminescence, 48 h; series mostly up to 57.5 µM
In short: as §2

[7] = test system: Hek293T; experiment: as above; conditions: Gynecologic cancer cell panel viability, ATPlite luminescence, 48 h, control line for the selectivity index; series mostly up to 57.5 µM
In short: as §2

[8] = test system: JEG-3; experiment: as above; conditions: Gynecologic cancer cell panel viability, ATPlite luminescence, 48 h; series mostly up to 57.5 µM
In short: as §2

[9] = test system: OV90; experiment: as above; conditions: Gynecologic cancer cell panel viability, ATPlite luminescence, 48 h; series mostly up to 57.5 µM
In short: as §2

[10] = test system: PA-1; experiment: as above; conditions: Gynecologic cancer cell panel viability, ATPlite luminescence, 48 h; series mostly up to 57.5 µM
In short: as §2

[11] = test system: SKOV3; experiment: as above; conditions: Gynecologic cancer cell panel viability, ATPlite luminescence, 48 h; series mostly up to 57.5 µM
In short: as §2

[12] = test system: Tov-21-G; experiment: as above; conditions: Gynecologic cancer cell panel viability, ATPlite luminescence, 48 h; series mostly up to 57.5 µM
In short: as §2

[13] = test system: Tov112D; experiment: as above; conditions: Gynecologic cancer cell panel viability, ATPlite luminescence, 48 h; series mostly up to 57.5 µM
In short: as §2

[14] = test system: CAOV3; experiment: as above; conditions: Gynecologic cancer cell panel viability, ATPlite luminescence, 48 h; series mostly up to 57.5 µM
In short: as §2

[15] = qHTS assay to identify inhibitors of the type 1 interferon - major histocompatibility complex class I in skeletal muscle: Counter screen cell viability and HiBit confirmation (AID 1347412); conditions: iHSKM muscle cells + IFN-b, HiBiT or CellTiter-Glo, 24 h; Potency: HiBiT; Viability, at 45.9 µM (top of the series); further: on the % scale 0 is the no-effect control and ±100 the full control effect; nearly all actives have a fitted effect of over 60% in size
In short: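 HLA-B*08:01–HiBiT knock-in immortalized human myoblasts (C25cl48) stimulated with 4.0 ng/ml human IFN-beta and dosed with compound in a 12-point 1:3 titration (top final 46 uM). After 24 hrs at 37 C, HiBiT lytic luminescence or CellTiter Glo ATP read out.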

[16] = Drug repurposing screens with cells derived from glioblastoma tumor samples (AID 1345199); conditions: GBM patient neurospheres viability, ATP luminescence, 48 h; further: on the % scale 0 is the no-effect control and ±100 the full control effect; nearly all actives have a fitted effect of over 40% in size
In short: (§3)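 Four patient lines of CD133+ GBM neurospheres were screened at several concentrations; hits were retested in those lines plus three slower-growing GBM lines, using 48-hour treatment and ATP-based viability.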

[17] = test system: astro; experiment: as above; conditions: viability, ATP luminescence, 48 h; series mostly up to 45.9 µM
In short: as §3

[18] = target: Nuclear receptor subfamily 1 group I member 2 (Rattus norvegicus) (UniProt Q9R1A7); experiment: qHTS assay for small molecule activators of the rat pregnane X receptor (rPXR) signaling pathway (AID 651751; call rule not given here; further: 0% is about no effect); conditions: rPXR reporter cells, luciferase (One-Glo), 24 h
[19] = qHTS assay for small molecule activators of the human pregnane X receptor (PXR) signaling pathway (AID 720659; call rule not given here; further: 0% is about no effect)
[20] = at 45.9 µM (top of the series), tumour line B
[21] = at 45.9 µM (top of the series), tumour line D
[22] = at 46 µM (top of the series), tumour line A
[23] = at 46.1 µM (top of the series), tumour line C
[24] = at 20 µM (top of the series), tumour line C
[25] = at 21.2 µM (top of the series), tumour line B

Chain of Nuclear receptor subfamily 1 group I member 2 (Rattus norvegicus) (Q9R1A7 whole entry, looked up): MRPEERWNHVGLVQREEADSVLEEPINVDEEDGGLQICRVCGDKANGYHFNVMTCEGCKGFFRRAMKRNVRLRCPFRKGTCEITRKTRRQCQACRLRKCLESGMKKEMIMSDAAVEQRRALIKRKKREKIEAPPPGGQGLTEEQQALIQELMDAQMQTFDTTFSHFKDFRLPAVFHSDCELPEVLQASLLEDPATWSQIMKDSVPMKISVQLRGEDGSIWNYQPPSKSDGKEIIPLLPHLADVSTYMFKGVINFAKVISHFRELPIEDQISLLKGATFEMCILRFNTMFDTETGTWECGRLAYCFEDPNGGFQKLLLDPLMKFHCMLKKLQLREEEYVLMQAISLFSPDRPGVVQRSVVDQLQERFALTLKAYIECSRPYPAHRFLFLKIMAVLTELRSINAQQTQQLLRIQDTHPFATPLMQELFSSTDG

Cc1ccnc(NS(=O)(=O)c2ccc(NC(=O)Nc3ccc(S(=O)(=O)Nc4nccc(C)n4)cc3)cc2)n1
inactive: Potency [1] | Potency [2] | Potency [3] | Potency [4] | Potency [5] | Potency [6] | Potency [7] | Potency [8] | Potency [9] | Potency [10] | Potency [11] | Potency [12] | Potency [13]

CC[C@@H](C)[C@H](NC(=O)[C@H](CC1CCCCC1)NC(=O)c1ccno1)C(=O)N1CCC2(CCc3ccccc32)CC1
inactive: Potency [1] | Potency [2] | Potency [3] | Potency [14] | Potency [4] | Potency [5] | Potency [6] | Potency [7] | Potency [8] | Potency [9] | Potency [10] | Potency [11] | Potency [12] | Potency [13] | Potency [15]

Cn1cc(-c2ccc3nnc(C(F)(F)c4ccc5ncccc5c4)n3n2)cn1
inactive: Potency [1] | Potency [2] | Potency [3] | Potency [14] | Potency [4] | Potency [5] | Potency [6] | Potency [7] | Potency [8] | Potency [9] | Potency [10] | Potency [12] | Potency [13]

CC(C)(C)NCC(O)c1ccc(O)c(CO)c1 (centres undefined)
inactive: Potency [1] | Potency [2] | Potency [3] | Potency [4] | Potency [5] | Potency [6] | Potency [7] | Potency [8] | Potency [9] | Potency [10] | Potency [12] | Potency [13] | activity, negative = cell killing [16, 20] -3.69% | activity, negative = cell killing [16, 21] -16.6% | activity, negative = cell killing [16, 22] -18.1% | activity, negative = cell killing [16, 23] -6.46% | Potency [17]

CC(c1cc2ccccc2s1)N(O)C(N)=O (centres undefined)
inactive: Potency [1] | Potency [2] | Potency [3] | Potency [14] | Potency [4] | Potency [5] | Potency [7] | Potency [8] | Potency [9] | Potency [10] | Potency [11] | Potency [12] | Potency [13] | activity, negative = cell killing [16, 20] -3.78% | activity, negative = cell killing [16, 21] -20.5% | activity, negative = cell killing [16, 22] -18.2% | activity, negative = cell killing [16, 23] -18.9% | Potency [17]

Nc1ccc(S(=O)(=O)Nc2ccnn2-c2ccccc2)cc1
inactive: Potency [1] | Potency [2] | Potency [3] | Potency [14] | Potency [4] | Potency [5] | Potency [6] | Potency [7] | Potency [8] | Potency [9] | Potency [10] | Potency [12] | Potency [13] | activity, negative = cell killing [16, 24] -5.82% | activity, negative = cell killing [16, 25] -5.49% | activity, negative = cell killing ([16]; at 21.2 µM (top of the series), tumour line D) -1.62% | activity, negative = cell killing ([16]; at 21.3 µM (top of the series), tumour line A) -21.3% | Potency [17]

NNCCc1ccccc1
inactive: Potency [1] | Potency [2] | Potency [3] | Potency [4] | Potency [5] | Potency [6] | Potency [7] | Potency [8] | Potency [9] | Potency [10] | Potency [11] | Potency [12] | Potency [13] | activity, negative = cell killing [16, 24] -0.565% | activity, negative = cell killing [16, 25] -10.9% | Potency [17]

O=C1CCC(N2C(=O)c3ccccc3C2=O)C(=O)N1 (centres undefined)
inactive: Potency [1] | Potency [2] | Potency [3] | Potency [4] | Potency [5] | Potency [6] | Potency [7] | Potency [8] | Potency [9] | Potency [10] | Potency [11] | Potency [12] | Potency [13] | activity, negative = cell killing [16, 20] -4.2% | activity, negative = cell killing [16, 21] -2.61% | activity, negative = cell killing [16, 22] -6.31% | activity, negative = cell killing [16, 23] 3.21% | Potency [17] | max response [18] 1.73% | outcome [19]

CCc1ccc(CCOc2ccc(CC3SC(=O)NC3=O)cc2)nc1 (centres undefined)
inactive: Potency [1] | Potency [2] | Potency [3] | Potency [4] | Potency [5] | Potency [6] | Potency [7] | Potency [8] | Potency [9] | Potency [10] | Potency [11] | Potency [12] | Potency [13] | activity, negative = cell killing [16, 20] -10.3% | activity, negative = cell killing [16, 21] -17.6%

Cc1[nH]c(=O)c(C#N)cc1-c1ccc2nccn2c1
inactive: Potency [1] | Potency [2] | Potency [3] | Potency [4] | Potency [5] | Potency [6] | Potency [7] | Potency [8] | Potency [9] | Potency [10] | Potency [11] | Potency [12] | Potency [13] | activity, negative = cell killing [16, 20] -4% | activity, negative = cell killing [16, 21] 0.316% | activity, negative = cell killing [16, 22] -27% | activity, negative = cell killing [16, 23] -6.47% | Potency [17]

O=c1[nH]cnc2[nH]ncc12
inactive: Potency [1] | Potency [2] | Potency [3] | Potency [14] | Potency [4] | Potency [5] | Potency [6] | Potency [8] | Potency [9] | Potency [10] | Potency [11] | Potency [12] | Potency [13] | activity, negative = cell killing [16, 20] -5.74% | activity, negative = cell killing [16, 21] -0.0406% | activity, negative = cell killing [16, 22] -9.81% | activity, negative = cell killing [16, 23] 7.88% | Potency [17] | max response [18] 2.04% | outcome [19]

Cc1ccccc1C(OCCN(C)C)c1ccccc1 (centres undefined)
inactive: Potency [1] | Potency [2] | Potency [3] | Potency [14] | Potency [4] | Potency [5] | Potency [6] | Potency [7] | Potency [8] | Potency [10] | Potency [11] | Potency [12] | Potency [13] | activity, negative = cell killing [16, 21] -29.5% | activity, negative = cell killing [16, 23] 0.923% and -8.9% | Potency [17] | max response [18] 4.25%

NCCCC(N)(C(=O)O)C(F)F (centres undefined)
inactive: Potency [1] | Potency [2] | Potency [3] | Potency [4] | Potency [5] | Potency [6] | Potency [7] | Potency [8] | Potency [9] | Potency [10] | Potency [11] | Potency [12] | Potency [13] | activity, negative = cell killing [16, 20] -9.02% | activity, negative = cell killing [16, 21] 7.69% | activity, negative = cell killing [16, 22] -29.6% | activity, negative = cell killing [16, 23] -4.46% | Potency [17]

COc1ccc2nc(S(=O)Cc3ncc(C)c(OC)c3C)[nH]c2c1 (centres undefined)
inactive: Potency [1] | Potency [2] | Potency [3] | Potency [4] | Potency [5] | Potency [6] | Potency [7] | Potency [8] | Potency [9] | Potency [10] | Potency [11] | Potency [12] | Potency [13] | activity, negative = cell killing [16, 20] -19.3% | Potency [17] | max response [18] 14.6%

Reference: PubChem BioAssay (NCATS)
